# Bioassay records from PubChem BioAssay.
# The list is not random: actives were taken first. Their share in the collection is about 3.1%.
# TSHR antag: antagonists of human thyroid stimulating hormone receptor; P16473; TSHR-expressing cells, TSH-stimulated cAMP HTRF, 2 h; hits give low values; activity change, negative = inhibition, % at 11.5 µM; 330,000 tested, 0.2% active; AID 504810;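 active = activity change below a set negative limit, meaning inhibition stronger than a set level, cut at about -70% in these data; inconclusive = activity change between two set negative limits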; note: % is set by controls: 0 for no effect and ±100 for the full control effect
# Target sequence (P16473 whole entry, looked up): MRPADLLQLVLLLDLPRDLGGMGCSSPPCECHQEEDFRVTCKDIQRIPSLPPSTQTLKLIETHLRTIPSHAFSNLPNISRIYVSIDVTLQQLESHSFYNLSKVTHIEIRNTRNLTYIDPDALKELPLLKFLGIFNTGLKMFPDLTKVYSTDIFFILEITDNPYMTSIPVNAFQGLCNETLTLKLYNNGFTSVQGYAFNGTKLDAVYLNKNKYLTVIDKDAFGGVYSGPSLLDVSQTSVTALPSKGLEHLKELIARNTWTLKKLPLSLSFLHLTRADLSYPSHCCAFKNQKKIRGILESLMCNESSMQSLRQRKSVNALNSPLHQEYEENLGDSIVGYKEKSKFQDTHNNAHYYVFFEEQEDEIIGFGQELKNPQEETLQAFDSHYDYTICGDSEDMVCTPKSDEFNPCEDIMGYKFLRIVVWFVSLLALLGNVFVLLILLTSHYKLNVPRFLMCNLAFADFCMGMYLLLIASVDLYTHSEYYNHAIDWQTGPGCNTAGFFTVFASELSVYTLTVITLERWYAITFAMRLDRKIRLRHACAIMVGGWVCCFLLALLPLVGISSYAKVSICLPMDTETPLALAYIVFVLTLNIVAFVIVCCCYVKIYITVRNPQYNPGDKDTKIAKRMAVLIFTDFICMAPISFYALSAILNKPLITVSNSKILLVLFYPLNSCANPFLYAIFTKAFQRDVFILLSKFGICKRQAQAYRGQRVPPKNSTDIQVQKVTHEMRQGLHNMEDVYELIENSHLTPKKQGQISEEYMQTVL
#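 Read-out is FRET at 665 nm (cryptate excitation 337 nm) from a cryptate-tagged anti-cAMP antibody, competed by cell cAMP against cAMP-d2. Compounds are tested on freshly harvested TSHR cells challenged with 4nM TSH (EC80) for 2 hours at 37 deg C.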
# VDR inh: vitamin D3 receptor (human) inhibition | AID 504847 | P11473 | VDR-SRC2-3 peptide fluorescence polarization, 2 h | Potency, µM, inactives show max response, negative = inhibition, usual class: inhibitors | 400,000 tested, 0.93% active; note: potency is the fitted concentration of half-maximal effect; % is set by controls: 0 for no effect and ±100 for the full control effect
#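 Two reagent solutions held at 4 deg C in the dark were dispensed, compounds pinned at 23 nl, and the mixture incubated 2 h at room temperature. Read-out: fluorescence polarization of VDR–SRC2-3 peptide binding.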
# Vif-A3G inh: inhibitors of Vif-APOBEC3G interaction. 410,000 tested, 0.076% active. AID 602310. HeLa A3G-eYFP + Vif (tagged APOBEC3G with the HIV-1 protein that degrades it), YFP fluorescence, overnight. Potency, µM (top dose mostly 46.1 µM), for the others: at the top dose activity, negative = active, actives largely listed as inhibitors; note: potency is the fitted concentration of half-maximal effect; % is set by controls: 0 for no effect and ±100 for the full control effect; nearly all actives have a fitted effect of over 60% in size
#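 HeLa cells stably expressing Vif and C-terminally eYFP-tagged A3G, seeded overnight at 37 deg C, then exposed to compound by pintool overnight at 37 deg C. Rise in yellow fluorescence (Ex 488/Em 500-530, Acumen) marks blocked Vif-driven A3G degradation.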
# PLK1 PBD inh: PLK1 (human) polo-box domain binding inhibition | Plk1 PBD binding of FITC phosphopeptide, fluorescence polarization | Potency, µM, for inactives: max response, negative = inhibition, usual class: inhibitors | AID 720504 | 360,000 tested, 2.8% active; note: potency is the fitted concentration of half-maximal effect; series mostly up to about 57 µM; % is set by controls: 0 for no effect and ±100 for the full control effect; nearly all actives have a fitted effect of over 65% in size
# Vif-A3F inh: inhibitors of Vif-A3F interaction | HeLa A3F-eYFP + Vif (tagged APOBEC3F with the HIV-1 protein that degrades it), YFP fluorescence increase | Potency, µM (titrated, usually from 46.1 µM), for the others: at the top dose activity, negative = active | 390,000 tested, 0.2% active; note: potency is the fitted concentration of half-maximal effect; % of control where 0% means no effect; nearly all actives have a fitted effect of over 65% in size
#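 HeLa cells stably expressing Vif plus C-terminally eYFP-tagged A3F were seeded, incubated overnight at 37 deg C, dosed with compound, incubated overnight again at 37 deg C. Yellow fluorescence (Ex 488/Em 500-530) reported blocked Vif-mediated A3F-eYFP degradation.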
# * marks the source's active call; other numbers are inactive results; ? = inconclusive; / = no result given. Unless noted, calls come from the whole dose curve; as a rule, active = well fitted curve in the direction sought with a large enough effect; inconclusive = small, poorly fitted or top-dose-only effect, or another doubt; inactive = no such curve, though single readings can be large; an effect the other way counts as inactive or inconclusive.
SMILES,TSHR antag,VDR inh,Vif-A3G inh,PLK1 PBD inh,Vif-A3F inh
Cc1ccc(N=Nc2c(C)[nH]n(-c3ccccc3)c2=O)c(C)c1,-21,?,-2%,8.4µM*,-2%
O=C(c1ccc([N+](=O)[O-])cc1)N1CCSC1c1ccc(Cl)cc1 (stereo not drawn),7,-14%,-4%,1%,0%
CC(=C\c1ccccc1)/C=C1/SC(=S)N(CCCC(=O)O)C1=O,-14,79µM*,5%,?,-5%
CC1=C(C)CS(=O)N(c2ccc(S(N)(=O)=O)cc2)C1 (stereo not drawn),3,7.9µM*,3%,1.5µM*,10%
CCOC(=O)c1ccc(NC(=O)c2c(NC(=O)CCC(=O)O)sc3c2CCCCC3)cc1,-10,?,-5%,27µM*,1%
c1ccc2c(c1)OCC(c1nn3c(Cn4nnc5ccccc54)nnc3s1)O2 (stereo not drawn),-2,?,1%,24µM*,-12%
CC(C)(C)OC(=O)N1CCC[C@H]1C(O)(c1ccccc1)c1ccccc1,/,4%,/,/,/
COc1ccccc1Nc1n[nH]c(=S)s1,7,?,0%,21µM*,1%
O=c1c(O)c(-c2ccc(O[C@@H]3O[C@H](CO)[C@@H](O)[C@H](O)[C@H]3O)c(O)c2)oc2cc(O)cc(O)c12,/,-2%,/,/,/
Cc1c(NC(=O)c2ccc(-c3cccc([N+](=O)[O-])c3)o2)cccc1-c1nc2cc(Cl)ccc2o1,/,-7%,2%,/,2%
CCC(C)(C)NC(=O)C(c1ccc(C)cc1)N(CCN1CCOCC1)C(=O)CNC(=O)c1cccs1 (stereo not drawn),-5,-9%,3%,30µM*,-5%
Cc1cccc(NC(=O)C(NS(=O)(=O)c2ccc3c(c2)CCC(=O)N3)c2ccccc2)n1 (stereo not drawn),5,-7%,-5%,13µM*,-15%
CCOC(=O)N1CCN(/[N+]([O-])=N/Oc2ccc(C(F)(F)F)cc2[N+](=O)[O-])CC1,/,/,1%,/,/
CCn1c(=S)[nH]c2c(=O)n(C)c(=O)n(C)c21,/,50µM*,3%,-16%,4%
Nc1ccccc1SC(CC(=O)c1ccccc1)c1ccccc1 (stereo not drawn),/,/,-6%,?,?
CCOC(=O)/C(=C/c1ccc(OC(=O)c2ccccc2)cc1)C(C)=O,2,?,-14%,5.3µM*,-1%
CCCCCSc1nc2sc3c(c2c(=O)n1-c1ccc(OC)cc1)CCN(C(C)=O)C3,/,-16%,-4%,/,6%
O=C(Nc1ccc([N+](=O)[O-])cc1O)Nc1ccccc1Br,/,-25%,/,/,/
COc1ccc(CNC(=O)CCCSc2ccccc2)cc1,0,2%,0%,1%,-1%
O=C(O/N=C1/CCCc2occc21)c1ccc(F)cc1,-9,?,6%,12µM*,3%
CN(C)S(=O)(=O)Nc1cc(Cl)cc(Cl)c1,5,7%,-2%,30µM*,-9%
CCOCCCNC(=O)c1cnc2sc(N3CCCCC3)nn2c1=O,/,8%,2%,/,2%
Cc1cc(C)c(NC(=O)OCCN2CCOCC2)c(C)c1,1,-20%,0%,2.7µM*,8%
N=C1C(c2ccccc2)=C(O)CN1CCO,-3,-11%,2%,24µM*,-9%
O=C(NCC1CC1)c1ccc(Nc2nc3ccc(Br)cc3[nH]2)cc1,-10,-8%,-2%,11µM*,7%
SMILES,TSHR antag,VDR inh,Vif-A3G inh,PLK1 PBD inh,Vif-A3F inh
Cn1c(=S)[nH]c2cccnc21,0,-11%,6%,-12%,8%
O=C1C(Nc2ccccc2)=C/C(=N/S(=O)(=O)c2cccs2)c2ccccc21,-35,-14%,-8%,-24%,4%
CC(=O)NCc1ccc(S(=O)(=O)N2CCCN(C)CC2)cc1,10,?,1%,3.8µM*,0%
NS(=O)(=O)c1ccc(N2C(=O)C3CC=CCC3C2=O)cc1 (stereo not drawn),1,16%,-1%,-9%,-1%
CC(NC(=O)c1cnccn1)c1ccc(S(N)(=O)=O)cc1 (stereo not drawn),6,-22%,3%,27µM*,3%
CSCC[C@H](N)C(=O)N[C@@H](CCC(=O)O)C(=O)N[C@H](C(=O)NCC(=O)N[C@@H](Cc1c[nH]c2ccccc12)C(=O)N[C@@H](Cc1ccc(O)cc1)C(=O)N[C@@H](CCCNC(=N)N)C(=O)N[C@@H](CO)C(=O)N1CCC[C@H]1C(=O)N[C@@H](Cc1ccccc1)C(=O)N[C@@H](CO)C(=O)N[C@@H](CCCNC(=N)N)C(=O)N[C@H](C(=O)N[C@H](C(=O)N[C@@H](Cc1cnc[nH]1)C(=O)N[C@@H](CC(C)C)C(=O)N[C@@H](Cc1ccc(O)cc1)C(=O)N[C@@H](CCCNC(=N)N)C(=O)N[C@@H](CC(N)=O)C(=O)NCC(=O)N[C@@H](CCCCN)C(=O)O)C(C)C)C(C)C)C(C)C,/,8%,/,/,/
CC(=O)C1=C(O)C(=O)N(Cc2ccco2)C1c1ccccc1 (stereo not drawn),19,-1%,-2%,2%,0%
CN=c1sc2c(n1C)C(=O)c1ccccc1C2=O,/,?,-18%,-25%,-5%
c1ccc(Nc2cccc3c(Nc4ccccc4)cccc23)cc1,6,-4%,5%,1%,-2%
NC(=O)C1CCCN(CCc2ccccc2)C1 (stereo not drawn),3,10%,-2%,-4%,-2%
COc1cc(C(CC(=O)Nc2ccc(Br)cn2)N2Cc3ccccc3C2=O)cc(OC)c1OC (stereo not drawn),/,5%,-8%,/,-4%
O=C(Nc1cccc(F)c1)N1CCC2(CC1)CCN(C(=O)c1ccco1)CC2,/,-2%,/,/,/
Fc1cc(F)c(F)c(SCCc2ccncc2)c1F,/,50µM*,-16%,?,-6%
CS/C(=N\S(=O)(=O)c1cccs1)NC(=O)CSc1nc2ccccc2s1,4,?,1%,11µM*,-4%
Cc1cc(C)n(-c2cc(-c3ccccc3)nc(C)n2)n1,-7,-10%,0%,19µM*,-8%
Fc1ccc(-c2nnc3sc(C4COc5ccccc5O4)nn23)cc1 (stereo not drawn),-15,19%,-13%,-8%,-16%
O=C1C=C(Nc2ccccc2C(=O)O)c2ccccc2C1=O,0,?,-11%,11µM*,7%
Cc1ccc(S(=O)(=O)N2CC(=O)NC(=O)C2)cc1,16,-3%,1%,7%,-26%
COc1cccc([C@@H]2Oc3ccc(OC)cc3C[C@H]2OC(=O)NCc2ccco2)c1,/,-3%,/,/,/
C[C@H](C(=O)OCO/N=[N+](\[O-])N1CCCC1)c1cccc2ccccc12,/,-23%,0%,/,/
CC(C)C[C@H](NC(=O)CNC(=O)[C@H](C)NC(=O)[C@H](CC(C)C)NC(=O)[C@H](CCCNC(=N)N)NC(=O)[C@H](Cc1cnc[nH]1)NC(=O)[C@@H](NC(=O)[C@@H](N)C(C)C)[C@@H](C)O)C(=O)N[C@@H](CC(C)C)C(=O)N[C@@H](CO)C(=O)N[C@@H](CCCNC(=N)N)C(=O)N[C@@H](CO)C(=O)NCC(=O)NCC(=O)N[C@H](C(=O)N[C@H](C(=O)N[C@@H](CCCCN)C(=O)N[C@@H](CC(N)=O)C(=O)N[C@@H](CC(N)=O)C(=O)N[C@@H](Cc1ccccc1)C(=O)N[C@H](C(=O)N1CCC[C@H]1C(=O)N[C@H](C(=O)N[C@@H](CC(N)=O)C(=O)N[C@H](C(=O)NCC(=O)N[C@@H](CO)C(=O)N[C@@H](CCCCN)C(=O)N[C@@H](C)C(=O)N[C@@H](Cc1ccccc1)C(N)=O)C(C)C)[C@@H](C)O)C(C)C)C(C)C)C(C)C,/,1%,/,/,/
